Article PMC12136788
Changes are numbered by the printed parent chain. Over roughly 24,000 sequences, “enrichment r” has its median near 0.99; the highest 2% begin near 3.7. The full list was thinned out, with the highest values kept by preference.

T1: UNK ZnF1-3 (human, UniProt Q9C0B0 31-174)
T1 sequence: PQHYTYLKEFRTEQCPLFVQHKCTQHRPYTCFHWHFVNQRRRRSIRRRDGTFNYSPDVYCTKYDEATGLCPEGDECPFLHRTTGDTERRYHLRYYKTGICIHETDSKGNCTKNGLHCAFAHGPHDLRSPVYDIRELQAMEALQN

B1: chr12:56499883:56499884:+_ENSMUSG00000021024_ENSMUST00000021412|mus_mus|FALSE|FALSE (ssRNA)
RNA: GGGAGUUCUACAGUCCGACGAUCGAUAGUAAUGUGACGGUCAAAACCGGCGCUGGAACCCCGGGACAUGGCGUUCCUGCUAUUUUAAACACAGUCUGCACCCCGUAGCACACACACCAGGGACCCAAGCCCCCUCCCGGAAGUCAACAGAGGAUUGAGCAUCA
B2: chr8:110352747:110352748:+_ENSG00000120533_ENST00000521662|hu_mus|FALSE|FALSE (ssRNA)
RNA: GGGAGUUCUACAGUCCGACGAUCCAGGGCUCUGCCUUUUGGAGUGAUUUCAGCCACCAAGUCAUCAACAGUAACGUGUUCUAGUCCUUUUUCUUUAAUUACCUCUUUACAGUGUGCCUUUAGCUGAUCCUUCCAGCCGCACUCCAACAGAGGAUUGAGCAUCA
B3: chr6:31457689:31457690:+_ENSMUSG00000025609_ENSMUST00000142469|perfect_dup|motif|central (ssRNA)
RNA: GGGAGUUCUACAGUCCGACGAUCUGAUCAGGUCUACCAGGUUGCCUUUAGGAGGAGUCAUGCUGUCAGGAAAGAAAUUUACGGAGGUGUCAAAGAGCUGAGUUCUUUGAGCAUAGGUAUGAUCCACAUCUGAAAAGCCAUAAUCAACAGAGGAUUGAGCAUCA
B4: chr12:25667166:25667167:+_ENSMUSG00000036333_ENSMUST00000066652|mus_mus|motif|central (ssRNA)
RNA: GGGAGUUCUACAGUCCGACGAUCUCUUCCACAUAAUUUAUCACACUCUGUGAUAUAAGAACCGACAUUUUCACAGAAAUCGGUAGCCGACUUUAAUUCACCGUGUCACGGCCUGGCCGAAGACGGCGCCCUCAGCUCUGCAGACAACAGAGGAUUGAGCAUCA
B5: chr19:8913615:8913616:-_ENSMUSG00000071658_ENSMUST00000096259|mus_hu|mus_mus_mus_hu_False|1_8 (ssRNA)
RNA: GGGAGUUCUACAGUCCGACGAUCAGGGUACCAAAACCUUCUGCCUGAAAUGGGUGCCCCACCCAGUAGGGAGUUGCAGCUGAAAGUAUCUGAUGCAGAAGCAGUGACUAUACGAAAGGAGGCCCCUGAUGCUCAGACGAGAUCCAACAGAGGAUUGAGCAUCA
B6: chr2:241070490:241070491:-_ENSG00000172428_ENST00000607357|hu_mus|FALSE|FALSE (ssRNA)
RNA: GGGAGUUCUACAGUCCGACGAUCUCACAGACAUGGAGCACAUAGGACCGGGCGGCCUCACUGGACAUCAUCAUCAUCAAAAAGGUCUUCAAAAUCAUUAAAAAAGUCUGCAUGAACGGCCUUCUCAUUGGCUGCCAGGUCCAUCAACAGAGGAUUGAGCAUCA
B7: chr11:100882373:100882374:+_ENSMUSG00000019302_ENSMUST00000044721|mus_mus|FALSE|FALSE (ssRNA)
RNA: GGGAGUUCUACAGUCCGACGAUCUUCCUGGUUAGUGUUGAUUUCCUUCAGUUCAUUUUCAAUCUUCUCGAAAUUGGCCUCUAAGUCGAUCAUGUCCCGAGGGAAGGGCACCUCUGGGUUUUCACCGGUGUCCAUAAUUGGGAUCAACAGAGGAUUGAGCAUCA
B8: 90660906_90661026_1561_CDS_ENSG00000112182_ENST00000537989|human|control|control (ssRNA)
RNA: GGGAGUUCUACAGUCCGACGAUCAUCCCCCGCUCUGUCCUUGGCGUCAGGCUCAUCUCCAGACAGGCAGAGCGUGAUGCUCUCUUCCUCAUUCUCUUCACUGGGCGGCUCACUUUUAAUCUGCCCCCUGGCAAGCCCCGGCUUCAACAGAGGAUUGAGCAUCA
B9: chr2:119552488:119552489:+_ENSMUSG00000027304_ENSMUST00000028767|mus_hu|FALSE|FALSE (ssRNA)
RNA: GGGAGUUCUACAGUCCGACGAUCGAACAUCGCUUCUUUCCACUUCAUAAACUCACUUUCGGUGAAUUCUUGGUUUGAGACAAACUCUAAACGGAACACGCGUUGGUCAUUGCCAUGCCGUAGUUGCAGCCCUUUGUUUGUUCUCAACAGAGGAUUGAGCAUCA
B10: 98509248_98511339_722_CDS_ENSG00000140450_ENST00000268042|human|control|control (ssRNA)
RNA: GGGAGUUCUACAGUCCGACGAUCGUAUCCCUUUCUUUCAAUUUUGGCACUCAGCGAGACUGGACCAGAAGUGAAAAACCAACAGCCAACCAUUUUCUCUUGAGUUUUCAAUACAGGGGUUAAUAAUGCUGGUGUGUUGACAUCCAACAGAGGAUUGAGCAUCA
B11: chr16:45382771:45382772:-_ENSMUSG00000022661_ENSMUST00000163230|mus_mus|mus_mus_mus_hu_True|38_108 (ssRNA)
RNA: GGGAGUUCUACAGUCCGACGAUCCUGAGUGUUAUUGUAAGACAAAUGGACAGGGAGGGCAUGCUUCUCAAAAAAUGUGAGCUAUUGUCUAAGACUAACAAUAUUGCUCUAGCUAUAAAAAUAAGUUAAAUGAAUAAGUUAAGACAACAGAGGAUUGAGCAUCA
B12: chr16:45382771:45382772:-_ENSMUSG00000022661_ENSMUST00000163230|mus_mus|mus_mus_mus_hu_True|38_88 (ssRNA)
RNA: B11 RNA with A27G, G30C, U31A, A33G, G36A, C50U
B13: 107603385_107603505_2018_CDS_ENSG00000091136_ENST00000393561|human|control|control (ssRNA)
RNA: GGGAGUUCUACAGUCCGACGAUCGGAAUAUGGUAUGUUGUCAAUGAAAAACUCCAAAUAAGCCCCUUCAGGCACUCGGACGAAGCCGGCUCCAGUCCAGGAGGGAAUCCGGUCCUGGAUAUAUUGCCGCUCCACUAUGCUAACCAACAGAGGAUUGAGCAUCA
B14: chr16:45382771:45382772:-_ENSMUSG00000022661_ENSMUST00000163230|mus_mus|mus_mus_mus_hu_True|1_38 (ssRNA)
RNA: GGGAGUUCUACAGUCCGACGAUCCUGGGUCAUGUUAUAAGACAAAUGGACAGGGAGGGCAUGCUUCUCAAAAAAUGUGAGCUAUUGUCUAAGACUAACAAUAUUGCUCUAGCUAUAAAAAUAAGUUAAAUGAAUAAACAUUACCAACAGAGGAUUGAGCAUCA

Each binder was assayed against T1, UNK ZnF1-3 (assay: nsRBNS (natural sequence RNA bind-n-seq); RBNS binding buffer (assumed for nsRBNS): 25 mM Tris pH 7.5, 150 mM KCl, 3 mM MgCl2, 0.01% Triton X-100, 500 ug/ml BSA, 20 U/ml SUPERase-In, 4 C; UNK is unkempt and MSI1 is Musashi-1; names of the RNAs are library labels; protein concentration not given here; high values mean tight binding).
B1 gave a binding signal of 0.679 enrichment R. B2 was tested, and the binding signal was 0.801 enrichment R. Work on B3 yielded a binding signal of 1.63 enrichment R. Work on B4 yielded a binding signal of 0.699 enrichment R. For B5, the binding signal was 1.25 enrichment R. For B6, the binding signal was 0.924 enrichment R. Binder B7 has a binding signal of 0.394 enrichment R. B8 gave a binding signal of 0.641 enrichment R. Binder B9 has a binding signal of 0.468 enrichment R. Work on B10 yielded a binding signal of 1.16 enrichment R. Binder B11 has a binding signal of 8.75 enrichment R. B12 showed a binding signal of 7.9 enrichment R. For B13, the binding signal was 0.989 enrichment R. Binder B14 has a binding signal of 6.59 enrichment R.
